TDP1 inh: TDP1 (human) enzyme inhibition; Q9NUW8; recombinant TDP1, AlphaScreen DNA substrate cleavage; Potency, µM (titrated, usually from 130 µM), most hits filed as inhibitors; actives 0.28% (n = 350,000); also: nearly all actives have a fitted effect of over 40% in size
Target sequence (Q9NUW8 whole entry, looked up): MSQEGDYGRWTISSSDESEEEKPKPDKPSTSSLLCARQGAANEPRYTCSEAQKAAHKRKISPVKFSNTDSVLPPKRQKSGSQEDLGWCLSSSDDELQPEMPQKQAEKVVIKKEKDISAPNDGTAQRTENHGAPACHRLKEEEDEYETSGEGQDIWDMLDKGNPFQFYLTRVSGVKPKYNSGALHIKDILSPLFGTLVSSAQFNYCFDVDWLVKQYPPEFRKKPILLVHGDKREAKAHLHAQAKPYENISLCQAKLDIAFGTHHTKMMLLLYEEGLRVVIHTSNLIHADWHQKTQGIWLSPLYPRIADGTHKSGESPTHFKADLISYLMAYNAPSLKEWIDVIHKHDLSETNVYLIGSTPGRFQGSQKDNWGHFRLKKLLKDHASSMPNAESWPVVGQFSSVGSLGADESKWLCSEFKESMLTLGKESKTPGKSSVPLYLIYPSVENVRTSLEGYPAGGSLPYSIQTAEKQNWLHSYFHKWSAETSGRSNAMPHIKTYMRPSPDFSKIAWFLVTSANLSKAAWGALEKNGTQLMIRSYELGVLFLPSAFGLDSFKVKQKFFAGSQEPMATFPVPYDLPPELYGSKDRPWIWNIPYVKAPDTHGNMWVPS
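Recombinant human Tdp1 (E. coli-expressed, 1 nM final) preincubated with compounds 15 min at room temperature, then 5'-biotin/3'-phosphotyrosine-FITC DNA substrate (15 nM final) added for 5 min. AlphaScreen beads (10 ug/ml final) added 10 min; cleavage lowers signal.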
TDP1 cell CPT: growth inhibition of DT40 Tdp1-/-;hTDP1 cells with camptothecin (screen for TDP1 inhibitors); chicken DT40 Tdp1-/-;hTDP1 cells + 20 nM CPT, ATP luminescence, 48 h; Potency, µM (top dose mostly 46.2 µM), hits mostly inhibitors; actives 12% (n = 420,000); also: nearly all actives have a fitted effect of over 55% in size
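Chicken DT40 Tdp1-/- cells stably complemented with human TDP1 were seeded at 400 cells/well in medium containing 20 nM camptothecin, exposed to pin-transferred compounds, and grown at 37 °C for at least 48 hr. Viability was read as ATP luminescence.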
CtBP-E1A inh: blocks the CtBP interaction with E1A. activity change, % (test concentration not listed). AID 651724. AlphaScreen GST-E1A/His-CtBP binding, 1536-well; hits give low values. actives 0.49% (n = 340,000); in the data active = activity change below about -65%; inconclusive = mostly about -30% to -63%
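In 5 uL wells, 23 nL compound meets equimolar GST-E1A and His-CtBP (5X stock 125 nM each) for 2 h, 37 °C. Beads (5X, 50 ug/mL) then 1 h, 37 °C, dark.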
Six1-Eya2 blk: inhibitors of human Six1/Eya2 interaction; activity change, % (no concentration beside the values); AlphaScreen GST-Six1/His-Eya2 binding, biochemical; hits give low values; actives 0.56% (n = 360,000); Q15475+O00167; in the data active = activity change below about -65%; inconclusive = mostly about -30% to -63%
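Six1/Eya2 binding was read as AlphaScreen signal after compounds were pinned into GST-Six1 plus His-tagged Eya2 (5X stock 250/500 nM) in pH 8.0 Tris/NaCl/TCEP buffer, beads added, then incubated 1 h, 37 C, dark.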
IL-1B inflam inh: inflammasome signaling inhibition, IL-1 beta readout | THP-1 LPS/ATP IL-1B secretion, AlphaLISA, 16 h; hits give low values | actives 4.7% (n = 360,000) | activity change, % at 57.5 µM; in the data active = activity change below about -50%; inconclusive = mostly about -30% to -49%
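Secreted IL-1B measured by AlphaLISA bead assay after 16 h compound exposure of THP-1 cells; compounds (final up to 57.5 uM) added 1 h before LPS (250 ng/mL) and ATP (1.25 mM) stimulation; lower signal means less secretion.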
DT40 TDP1 no CPT: qHTS for Inhibitors of human tyrosyl-DNA phosphodiesterase 1 (TDP1): qHTS in cells in absence of CPT; Potency, µM (top dose mostly 46.2 µM), hits mostly inhibitors; actives 15% (n = 420,000); DT40 Tdp1-/- hTDP1 cells, no CPT, ATP luminescence, 48 h; also: nearly all actives have a fitted effect of over 55% in size
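No-CPT arm: Tdp1-/-;hTDP1 DT40 cells (400/well) plus compounds, incubated ≥48 hr at 37 °C. Readout CellTiter-Glo luminescence.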
Each line names hits and unclear results; the compound was inactive in the other large screens. Shown are actives, neighbours in structure and some others; about 18% of the full set was active somewhere. Unless noted, calls follow the shape of the dose curve; as a rule, active = well fitted curve in the direction sought with a large enough effect; inconclusive = small, poorly fitted or top-dose-only effect, or another doubt; inactive = no such curve, though single readings can be large; an effect the other way counts as inactive or inconclusive.

O=C(C[C@H]1C[C@H](C(=O)N2CCCCC2)[C@@]2(CCc3ccccc3)c3[nH]c4cc(-c5ccco5)ccc4c3CCN2C1=O)NCc1cccc(C(F)(F)F)c1	TDP1 cell CPT inconclusive, DT40 TDP1 no CPT 20.6µM
O=Cc1ccc(C(=O)O)cc1	none
COc1cc(-c2nn3c(COc4ccccc4)nnc3s2)cc(OC)c1OC	none
N#C/C(=C\c1ccncc1)c1nc2c(s1)CCCC2	none (no result: CtBP-E1A inh)
N#Cc1ccc(NC(=O)c2cc(-c3cccs3)on2)cc1	DT40 TDP1 no CPT inconclusive
Cc1ccc(C)c(N2CCN(C(=O)c3ccc(N4CCOCC4)c([N+](=O)[O-])c3)CC2)c1	TDP1 cell CPT inconclusive, IL-1B inflam inh -51, DT40 TDP1 no CPT 16µM
CNC(=O)c1c(N)sc2c1CCCCC2	none (no result: TDP1 cell CPT, CtBP-E1A inh, Six1-Eya2 blk, IL-1B inflam inh, DT40 TDP1 no CPT)
Cc1cccc(-n2ncc3c(NC4CCCCC4)ncnc32)c1	TDP1 cell CPT inconclusive, IL-1B inflam inh inconclusive, DT40 TDP1 no CPT inconclusive
COc1ccccc1N(C)S(=O)(=O)c1ccc(Cl)c(C(=O)NC2=NCCS2)c1	none
O=C(C[n+]1ccccc1Br)c1ccc(O)c(O)c1	none (no result: TDP1 inh, CtBP-E1A inh, Six1-Eya2 blk, IL-1B inflam inh)
CCN(CC)C1=NS(=O)(=O)c2cc([N+](=O)[O-])ccc21	TDP1 cell CPT 18µM, DT40 TDP1 no CPT 23µM
COc1cc(O)c(C(CCN2CCCC2)c2cc(OC)c(OC)c(OC)c2)c(OC)c1 (stereo not drawn)	DT40 TDP1 no CPT inconclusive
Cc1ccc(S(=O)(=O)N(C)C)cc1NC(=O)COC(=O)CCC(=O)c1ccc(F)cc1	none
COC(=O)c1ccc(-c2noc(CN(C)Cc3ccncc3C)n2)cc1	DT40 TDP1 no CPT inconclusive (no result: CtBP-E1A inh)
C=CCOC(=O)C(C#N)c1nc2ccccc2nc1N1CCN(Cc2ccc3c(c2)OCO3)CC1 (stereo not drawn)	TDP1 cell CPT inconclusive, IL-1B inflam inh -52.0, DT40 TDP1 no CPT inconclusive
COc1ccc(/C=N/NC(=O)C2(O)c3ccccc3-c3ccccc32)cc1	none
N=c1c(S(=O)(=O)c2ccccc2)cc2c(=O)n3ccccc3nc2n1CCCN1CCOCC1	none (no result: TDP1 inh)
Cc1cc(C)c2nc(/N=C(\N)NC(=O)c3ccccc3)nc(C)c2c1	DT40 TDP1 no CPT 16µM (no result: TDP1 inh)
CN(CC(=O)Nc1cccc(F)c1)C(=O)c1cccc(S(=O)(=O)N2CCN(Cc3ccccc3)CC2)c1	TDP1 cell CPT 8.2µM, DT40 TDP1 no CPT 8.2µM (no result: TDP1 inh)
CCCCc1nnc(NC(=O)CN(C)S(=O)(=O)c2ccc(C)cc2)s1	none
COc1ccc(C(C(=O)NCc2ccccc2)N(Cc2ccco2)C(=O)c2cnccn2)cc1 (stereo not drawn)	TDP1 cell CPT inconclusive, DT40 TDP1 no CPT inconclusive
C/C(=N\NC(=O)c1ccccc1)c1c(C)[nH]n(-c2ccccc2)c1=O	TDP1 cell CPT 0.15µM, DT40 TDP1 no CPT 0.41µM
Cc1cccc(NC(=O)Nc2ccc(Cl)c(Cl)c2)n1	DT40 TDP1 no CPT inconclusive
C/C(=N\NC(=O)c1ccc(C)cc1)c1c(C)[nH]n(-c2ccccc2)c1=O	TDP1 cell CPT 4.6µM, Six1-Eya2 blk inconclusive, DT40 TDP1 no CPT 4.1µM (no result: CtBP-E1A inh)
CCOc1ccccc1Nc1nnc(SCC(=O)Nc2ccc3[nH]c(=O)[nH]c3c2)s1	none
N=c1n(CC(=O)c2cccs2)c2ccccc2n1Cc1ccccc1	TDP1 cell CPT 16µM, DT40 TDP1 no CPT 16µM
O=C(c1ccc(S(=O)(=O)N2CCOCC2)cc1)N1CCOCC1	none
Cc1ccc(N2CC(C(=O)NCc3cccs3)CC2=O)cc1 (stereo not drawn)	none
Cc1cc2nc(-c3nnnn3-c3c(C)cccc3C)c(=O)[nH]c2cc1C	TDP1 cell CPT inconclusive, DT40 TDP1 no CPT 16.4µM (no result: TDP1 inh)
CCOc1cc(CNc2ccc(N3CCCCC3)cc2)cc(Br)c1OCC(=O)NC(C)(C)C	TDP1 cell CPT inconclusive, CtBP-E1A inh inconclusive, Six1-Eya2 blk inconclusive, IL-1B inflam inh -86.1, DT40 TDP1 no CPT 16.4µM
Cc1cc(OCC(=O)Nc2ccccc2N2CCOCC2)c(C(C)C)cc1Cl	TDP1 cell CPT 16µM, DT40 TDP1 no CPT 15µM
Cc1ccc(NC(=O)CSc2nnnn2C)cc1S(=O)(=O)N1CCCCC1	none (no result: TDP1 inh)
COc1cc(OC)cc(OC2(C)CCN(Cc3ccc(OC(C)C)cc3)C2)c1 (stereo not drawn)	TDP1 cell CPT 26µM, DT40 TDP1 no CPT 23µM (no result: TDP1 inh)
O=C(CCc1nnc2ccc(NCc3ccccc3)nn12)NCC1CCN(C2CCCC2)C1 (stereo not drawn)	none (no result: CtBP-E1A inh)
O=C(NCc1nnc(SCc2ccc(C(F)(F)F)cc2)n1-c1ccccc1)C12CC3CC(CC(C3)C1)C2	TDP1 cell CPT inconclusive, DT40 TDP1 no CPT 13µM
CCOC(=O)c1ccc(NC(=O)CN2C(=O)COc3ccc(Cl)cc32)cc1	TDP1 cell CPT 13µM, DT40 TDP1 no CPT 16.4µM (no result: CtBP-E1A inh, Six1-Eya2 blk, IL-1B inflam inh)
Cc1ccc(S(=O)(=O)N(C)C)cc1NC(=O)COC(=O)c1cccs1	none (no result: TDP1 inh)
C=CCC[C@H](Cc1ccc(F)cc1)C(=O)OC[C@H](Cc1c[nH]c2ccccc12)NC(=O)[C@H](CC=C)CC(=O)N[C@H](CO)Cc1ccccc1	TDP1 cell CPT inconclusive, DT40 TDP1 no CPT inconclusive
CCOC(=O)C1C2C=CC3(CN(Cc4cccs4)C(=O)C13)O2 (stereo not drawn)	TDP1 cell CPT inconclusive, DT40 TDP1 no CPT 21µM

Source: PubChem (National Center for Advancing Translational Sciences (NCATS))
